The record followed here is paper PMC3218832.

Holding throughout (assay): protein binding microarray; high values mean tight binding
Conditions in all cases: dsDNA, one strand shown

Experiment [1] has as its target RELARELA (p65 homodimer) (Homo sapiens, UniProt Q04206 1-307).
In experiment [2] the target is p50p50 homodimer (Homo sapiens, UniProt P19838 7-356).
Experiment [3] deals with T1, p52p52 homodimer (Homo sapiens, UniProt Q00653 4-332).
T1 sequence: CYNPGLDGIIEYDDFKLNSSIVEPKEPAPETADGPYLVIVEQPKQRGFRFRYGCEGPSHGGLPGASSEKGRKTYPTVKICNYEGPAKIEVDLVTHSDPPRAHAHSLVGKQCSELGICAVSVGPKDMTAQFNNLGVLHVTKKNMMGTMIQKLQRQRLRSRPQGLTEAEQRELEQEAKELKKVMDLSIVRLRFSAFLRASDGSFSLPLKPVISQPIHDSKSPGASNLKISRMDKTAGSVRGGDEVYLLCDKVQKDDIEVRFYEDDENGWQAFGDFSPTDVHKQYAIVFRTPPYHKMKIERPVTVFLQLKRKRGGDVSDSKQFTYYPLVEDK

Experiment [4] has as its target RELA (p65) subunit of heterodimer;p50 subunit (Homo sapiens;Homo sapiens, UniProt Q04206;P19838 1-307;7-356).
The target in experiment [5] is RELA (p65) subunit of heterodimer;p52 subunit (Homo sapiens;Homo sapiens, UniProt Q04206;Q00653 1-307;4-332).
Experiment [6] has as its target RELB subunit;p50 subunit (Homo sapiens;Homo sapiens, UniProt Q01201;P19838 120-401;7-356).
Experiment [7] deals with T2, RELB subunit;p52 subunit (Homo sapiens;Homo sapiens, UniProt Q01201;Q00653 120-401;4-332).
T2 sequence 1: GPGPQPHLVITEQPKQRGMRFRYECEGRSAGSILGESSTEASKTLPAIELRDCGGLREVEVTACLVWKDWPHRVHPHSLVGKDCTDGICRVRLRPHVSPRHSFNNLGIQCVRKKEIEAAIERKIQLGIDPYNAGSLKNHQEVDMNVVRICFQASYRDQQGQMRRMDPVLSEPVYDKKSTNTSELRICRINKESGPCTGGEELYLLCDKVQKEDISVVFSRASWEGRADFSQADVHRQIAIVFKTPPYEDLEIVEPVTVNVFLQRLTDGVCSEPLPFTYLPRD
T2 sequence 2: T1 sequence

Experiment [8] has as its target C-Rel subunit;p50 subunit (Homo sapiens;Homo sapiens, UniProt Q04864;P19838 1-285;7-356).
The target of experiment [9] is T3, C-Rel subunit;p52 subunit (Homo sapiens;Homo sapiens, UniProt Q04864;Q00653 1-285;4-332).
T3 sequence 1: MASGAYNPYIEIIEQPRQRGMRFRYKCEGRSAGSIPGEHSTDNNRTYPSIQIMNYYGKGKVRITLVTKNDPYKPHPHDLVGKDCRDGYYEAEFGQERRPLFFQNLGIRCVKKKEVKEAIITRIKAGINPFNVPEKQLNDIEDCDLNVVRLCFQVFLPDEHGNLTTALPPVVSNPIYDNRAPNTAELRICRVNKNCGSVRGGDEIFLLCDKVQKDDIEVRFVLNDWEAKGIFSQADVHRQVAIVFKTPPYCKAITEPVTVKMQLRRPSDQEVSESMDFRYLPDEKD
T3 sequence 2: T1 sequence

Chain of RELARELA (p65 homodimer) (Q04206 1-307): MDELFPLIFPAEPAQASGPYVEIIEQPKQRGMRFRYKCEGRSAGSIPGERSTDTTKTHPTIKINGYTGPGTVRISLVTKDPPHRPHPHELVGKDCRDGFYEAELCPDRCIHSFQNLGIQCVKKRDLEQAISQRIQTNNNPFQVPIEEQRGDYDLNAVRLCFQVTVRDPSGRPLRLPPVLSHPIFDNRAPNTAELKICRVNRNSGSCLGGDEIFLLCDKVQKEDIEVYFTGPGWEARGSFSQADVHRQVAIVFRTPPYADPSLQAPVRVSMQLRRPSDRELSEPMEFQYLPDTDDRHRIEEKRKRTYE
Chain of RELA (p65) subunit of heterodimer;p50 subunit (Q04206 1-307, chain 1 of 2): as the sequence (Q04206 1-307) above
Chain of RELA (p65) subunit of heterodimer;p50 subunit (P19838 7-356, chain 2 of 2): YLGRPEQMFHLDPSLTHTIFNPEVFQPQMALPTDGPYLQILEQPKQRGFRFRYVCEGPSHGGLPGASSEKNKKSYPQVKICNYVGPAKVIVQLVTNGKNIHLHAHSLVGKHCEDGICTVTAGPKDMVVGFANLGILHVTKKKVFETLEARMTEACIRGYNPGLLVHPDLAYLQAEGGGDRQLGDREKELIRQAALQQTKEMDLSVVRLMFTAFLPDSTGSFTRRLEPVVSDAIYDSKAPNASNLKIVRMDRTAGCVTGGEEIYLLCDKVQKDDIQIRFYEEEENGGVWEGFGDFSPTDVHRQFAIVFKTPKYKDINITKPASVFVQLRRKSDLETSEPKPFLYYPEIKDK
Chain of p50p50 homodimer (P19838 7-356): as the sequence (P19838 7-356, chain 2 of 2) above

Consider CGAAGGACCCT, for which the binding signal in [1] was -1.31 z-score; in [2] it was -1.42 z-score; in [3], -0.622 z-score; in experiment [4], -0.948 z-score; in experiment [5] it was -0.812 z-score; in [6] it was -0.928 z-score. Besides, the figures for the binding signal in experiment [7], in experiment [8] and in experiment [9] were -0.721 z-score, -1.47 z-score and -0.87 z-score, respectively.

In the case of AAAGTTACCCT, the binding signal in experiment [1] is -0.188 z-score; in experiment [2], 0.663 z-score; in [3], 0.376 z-score; in experiment [4], 0.371 z-score; in [5], 0.376 z-score; in experiment [6], 0.557 z-score. The binding signal in experiment [7] worked out at 0.191 z-score; in [8], 0.279 z-score; in experiment [9] it was 0.216 z-score.

With AGGTGCACCCC, the binding signal in experiment [1] is -0.368 z-score; in [2], 0.235 z-score; in experiment [3], 0.492 z-score; in experiment [4], 0.0923 z-score; in [5], 0.549 z-score; in [6], 0.107 z-score. Moreover, the binding signal in [7] is 0.61 z-score; in [8] it was -0.0192 z-score; in [9] it was 0.815 z-score.

GAAAAAACCCC: the binding signal in experiment [1] worked out at 2.27 z-score; in experiment [2] it was 1.19 z-score; in experiment [3], 2.74 z-score; in experiment [4], 1.93 z-score; in experiment [5], 2.2 z-score; in experiment [6] it was 2.14 z-score. Also, the figures for the binding signal in experiment [7], in experiment [8] and in experiment [9] were 2.12 z-score, 1.45 z-score and 2.18 z-score, respectively.

Consider GGAGGACCCCT, for which the binding signal in experiment [1] is -0.648 z-score; in experiment [2] it was -0.192 z-score; in experiment [3] it was -0.0995 z-score; in experiment [4], 0.108 z-score; in experiment [5], 0.173 z-score; in experiment [6] it was -0.321 z-score. In addition, the binding signal is -0.0771 z-score in experiment [7], 0 z-score in experiment [8] and 0.275 z-score in [9].

Consider CGATAAGCCCC, for which the binding signal is -0.417 z-score in [1]; 0.756 z-score in experiment [2]; 0.22 z-score in experiment [3]; 0.383 z-score in [4]; 0.238 z-score in experiment [5]; 0.334 z-score in [6]. The binding signal in experiment [7] worked out at 0.409 z-score; in experiment [8], 0.25 z-score; in [9], 0.31 z-score.

For GGATAAATCCC, the binding signal in experiment [1] is 0.859 z-score; in experiment [2], 0.48 z-score; in experiment [3] it was 0.567 z-score; in experiment [4], 0.64 z-score; in experiment [5], 0.582 z-score; in experiment [6] it was 0.489 z-score. For the same sequence, the binding signal amounted to 0.482 z-score in experiment [7], 0.867 z-score in [8] and 0.396 z-score in experiment [9].

For the sequence CGGAATTTCCT, the binding signal was 3.7 z-score in experiment [1]; -0.012 z-score in experiment [2]; -0.109 z-score in experiment [3]; 1.2 z-score in [4]; 0.553 z-score in [5]; -0.413 z-score in experiment [6]. Besides, the binding signal was -0.0415 z-score in experiment [7], 0.843 z-score in experiment [8] and 0.719 z-score in experiment [9].

GAAGATACCCT: the binding signal is -0.565 z-score in [1]; 0.622 z-score in experiment [2]; 0.0699 z-score in experiment [3]; 0.217 z-score in experiment [4]; 0.0853 z-score in experiment [5]; 0.142 z-score in experiment [6]. Besides, the values for the binding signal in experiment [7], in experiment [8] and in experiment [9] were 0.032 z-score, -0.0626 z-score and 2.91e-05 z-score, respectively.

Consider GAGAGGTCCCT, for which the binding signal in [1] was 0.699 z-score; in [2], 0.517 z-score; in experiment [3] it was 0.431 z-score; in experiment [4], 0.364 z-score; in [5], 0.0823 z-score; in experiment [6], 0.659 z-score. Further, the values for the binding signal in experiment [7], in experiment [8] and in experiment [9] were 0.436 z-score, 0.182 z-score and 0.0392 z-score, respectively.

Turning to GGATGCGTCCT, the binding signal in experiment [1] is 0.00389 z-score; in experiment [2] it was -1.17 z-score; in experiment [3] it was -0.665 z-score; in [4], -1.04 z-score; in experiment [5], -0.853 z-score; in experiment [6], -1.18 z-score. For the same sequence, the binding signal in [7] is -0.816 z-score; in [8], -1.72 z-score; in experiment [9], -0.907 z-score.

Consider GAAATGACCCT, for which the binding signal is -0.43 z-score in experiment [1]; -0.328 z-score in [2]; -0.304 z-score in [3]; -0.247 z-score in experiment [4]; -0.11 z-score in experiment [5]; -0.287 z-score in [6]. The binding signal in [7] is -0.38 z-score; in experiment [8], -0.632 z-score; in experiment [9], -0.223 z-score.

For the sequence GAAGAATCCCC, the binding signal was 1.11 z-score in experiment [1]; 1.36 z-score in experiment [2]; 2.18 z-score in experiment [3]; 2.18 z-score in experiment [4]; 1.83 z-score in experiment [5]; 2.29 z-score in experiment [6]. Besides, the values for the binding signal in experiment [7], in [8] and in [9] were 1.85 z-score, 1.56 z-score and 1.53 z-score, respectively.

Take GAGAACTTCCT: the binding signal is 0.439 z-score in experiment [1]; -0.697 z-score in [2]; -0.718 z-score in experiment [3]; -0.503 z-score in [4]; -0.731 z-score in [5]; -0.944 z-score in experiment [6]. Moreover, the binding signal was -0.781 z-score in [7], -0.692 z-score in experiment [8] and -0.645 z-score in experiment [9].

For the sequence GGAATATCCCT, the binding signal in experiment [1] is 2.04 z-score; in [2], 0.687 z-score; in experiment [3], 1.23 z-score; in [4], 1.41 z-score; in experiment [5] it was 1.36 z-score; in experiment [6] it was 0.471 z-score. The binding signal was 1.04 z-score in experiment [7], 0.979 z-score in experiment [8] and 1.6 z-score in experiment [9].
